Laboratory results from PubChem BioAssay (NCATS).
Records with an inconclusive call do not appear. Active and inactive are the calls of the source. Unless noted, the call rests on the fitted dose curve; in most records, active means well fitted curve in the direction sought with a large enough effect; inconclusive means small, poorly fitted or top-dose-only effect, or another doubt; inactive means no such curve, though single readings can be large; an effect the other way counts as inactive or inconclusive. Peptide text beside a SMILES is read from it. * marks the point of attachment. Hexanoyl = CCCCCC(=O)*

How the values were obtained:
[1] = OV-SAHO Cancer Cell Toxicity qHTS against the NCATS CANVASS Library (AID 1347348); further: nearly all actives have a fitted effect of over 55% in size; further: potency means the concentration at half of the fitted maximal effect
Outline: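 Per well, 1000 cells; exposure 72 h with compound at 11 final concentrations; readout CellTiter-Glo luminescence.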

[2] = COV-362 Cancer Cell Toxicity qHTS against the NCATS CANVASS Library (AID 1347352); further: series mostly up to about 38 µM; on the % scale 0 is the no-effect control and ±100 the full control effect
Outline: (§1)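 qHTS cytotoxicity: compounds tested in 11 concentrations on 1000 seeded cells per well over 72 h; bortezomib served as control; signal from CellTiter-Glo luminescence.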

[3] = KB-8-5-11 Cancer Cell Toxicity qHTS against the NCATS CANVASS Library (AID 1347364); further: nearly all actives have a fitted effect of over 75% in size; further: potency means the concentration at half of the fitted maximal effect
Outline: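 Natural products were titrated in 11 points onto KB-8-5-11 cells, 500 per well, and cytotoxicity was scored from CellTiter-Glo luminescence after 72 hr culture.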

[4] = qHTS for H2AX Agonists against the NCATS CANVASS Library (AID 1347378); further: potency means the concentration at half of the fitted maximal effect
Outline: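 CHO-K1 cells were plated overnight at 37C, then exposed to compounds (concentration series, 0.76% DMSO final) for 3 hr at 37C. Lysates received Eu-cryptate anti-pH2AX (S139) and d2 anti-H2AX antibodies; after 24 hr at room temperature, TR-FRET 665/620 nm ratio was read.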

[5] = qHTS for Activators of p53 Stress Response Pathway screened against the NCATS CANVASS Library (AID 1347388); further: 0% is about no effect
Outline: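 Beta-lactamase reporter driven by p53 response elements in HCT-116 cells, read as the 460 nm/530 nm emission ratio after CCF4 loading, following 16 h of exposure to an 11-point series. Cell viability was measured in the same wells by CellTiter-Glo luminescence.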

[6] = Secretion counterscreen for inhibitors of the SERCaMP assay screened against the NCATS CANVASS Library (AID 1347390);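 further: light from luciferase secreted into medium read as a measure of general secretion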; further: potency means the concentration at half of the fitted maximal effect
Outline: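 SH-SY5Y cells expressing constitutively secreted GLuc, 1000 cells/well, attached 4 h at 37C, then exposed to compounds (0.001 - 77 uM, 11-pnt series) for 20 h. Coelenterazine added; luminescence read to flag secretory-pathway interferers.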

[7] = Confirmatory screen NINDS Rhodamine qHTS for Zika virus inhibitors (AID 1347161); further: potency means the concentration at half of the fitted maximal effect; nearly all actives have a fitted effect of over 60% in size
Outline: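 Enzyme (25 nM, linked NS2B-NS3) was preincubated 15 min with compound in 10 mM Tris-HCl pH 8.0, 0.01% Tween 20. Rhodamine110 substrate (1.5 microM) was then added and fluorescence read at start and after 15 min.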

[8] = NCATS anti-infectives library activity on HEK293 viability as a counter-qHTS vs the C. elegans viability qHTS (AID 1745854);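 further: HEK293 cells exposed to compounds for 24 hr before the viability read; on the % scale 0 is the no-effect control and ±100 the full control effect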
Outline: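 Cytotoxicity in human HEK293 cells is measured by ATP-dependent CellTiter-Glo luminescence following a 24 hr incubation with titrated library compounds at 37C. Top final concentration is 41.7 uM.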

[9] = NCATS anti-infectives library activity on the primary C. elegans qHTS viability assay (AID 1745855; calls by dose curve)
Outline: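 Viability is taken from GFP fluorescence of PE254-GFP-FLuc C. elegans imaged by laser cytometry over 7 days. Ten L1 worms per well grow at 21 °C on TOP10 E. coli capsules with titrated compound; levamisole marks toxicity.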

[10] = qHTS drug screen for cell cycle checkpoint inhibitors in PARPi-resistant BRCA-mutant ovarian cancer cell lines. (AID 1963452; calls by dose curve); conditions: PEO1/OlaR viability, CellTiter-Glo luminescence, 96 h, stronger effect = lower value
Outline: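 PEO1, PEO4 and PEO1/OlaR ovarian cancer cells, 600 per well, exposed 96 h at 37C to a dilution series. Viability read by CellTiter-Glo luminescence, normalized to DMSO and empty wells; activity summarized as Z-AUC.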

[11] = test system: Zika virus NS2B-NS3 protease (linked construct); test: Primary screen NINDS Rhodamine qHTS for Zika virus inhibitors (AID 1347160); further: nearly all actives have a fitted effect of over 55% in size; further: potency means the concentration at half of the fitted maximal effect
Outline: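 Percent inhibition, normalized to uninhibited and enzyme-free controls, is fitted to a 4-parameter Hill equation. Fluorescence change comes from a 15-min cleavage of 1.5 microM bis-peptide Rhodamine110 substrate by 25 nM linked NS2B-NS3 at room temperature.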

[12] = HEK-293 Cancer Cell Toxicity qHTS against the NCATS CANVASS Library (AID 1347355); further: nearly all actives have a fitted effect of over 65% in size; further: potency means the concentration at half of the fitted maximal effect
Outline: as §1

[13] = Redox Reaction Profiling qHTS: Assay Interference Panel against the NCATS CANVASS Library (AID 1347401); further: potency means the concentration at half of the fitted maximal effect
Outline: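 Cell-free redox surrogate: 5 uM resazurin + 200 uM DTT, 50 mM HEPES pH 7.3/50 mM NaCl; cpds pinned, 11-pt qHTS; Ex525/Em598 read t0 and t=15 min, dark.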

C/C=C(/CO)C(=O)O[C@@H]1[C@H](O)[C@@H](C(=O)OC)O[C@@H]2C[C@H]3OC(n4cnc5c(N)ncnc54)[C@H](OC)[C@H]3O[C@@]12O (some centres not stated)
inactive: Potency [1] | Potency [2] | Potency [3] | Potency [4] | Potency [5] | Potency [6]

CN(C)c1cc(NC(=O)CNC(C)(C)C)c(O)c2c1C[C@H]1C[C@H]3[C@H](N(C)C)C(=O)C(C(N)=O)=C(O)[C@]3(O)C(=O)C1=C2O
inactive: Potency [8] | Potency [9] | Z-AUC [10] 1.31
1.05: Z-AUC ([10]; measured here: PEO4 Z-AUC)
1.13: Z-AUC ([10]; measured here: PEO1 parental Z-AUC)
active: Potency [7] 1.97 µM

CO/C=C/C(=O)c1cc2cnc3c(N)cc(=NC(=O)C(C)C)c([nH]1)c23
active: Potency [11] 17.5 µM | Potency [1] 0.0375 µM | Potency [12] 0.166 µM | Potency [6] 1.72 µM
inactive: Potency [13]

COC1C(C)OC(OCC23C[C@@H]4[C@H](C)CC[C@H]4C4(C=O)CC2C=C(C(C)C)C34C(=O)O)[C@@H](O)[C@H]1O (some centres not stated)
inactive: Potency [1] | Potency [2] | Potency [12] | Potency [4] | Potency [13]

CCCCc1nn2c(=O)cc(COC(=O)c3ccc(NC(=O)c4ccccc4Cl)cc3)nc2s1
active: Potency [7] 44.7 µM

C/C=C1/CN2C3CC1C1C=CC(=O)N4c5ccccc5[C@@]3(C[C@@H]2C2=C[C@H]3C5CC6N(CC[C@@]67c6ccccc6N(C2=O)[C@@H]37)C/C5=C/C)[C@H]14 (some centres not stated)
active: Potency [11] 15.6 µM | Potency [4] 21.7 µM

COC(=O)C1=C[C@]23C[C@@H](C)CC[C@@H]2[C@@]2(C)CC[C@@H](C(C)C)[C@@](O)(O3)[C@@H]12
inactive: Potency [4] | Potency [5] | Potency [13]
active: Potency [11] 44 µM | Potency [3] 18.7 µM

C/C(=C\[C@H](C)C(=O)CCCC1CC(=O)NC(=O)C1)[C@@H]1OC(=O)/C=C/CC/C=C/[C@H](O)[C@@H](O)[C@@H]1C
active: Potency [11] 49.3 µM | Potency [1] 0.747 µM | Potency [12] 0.662 µM | Potency [6] 2.72 µM | Potency [13] 24.1 µM
inactive: Potency [3]

CCC(=O)N[C@@H](C[C@H](C)C(Cl)(Cl)Cl)C(=O)N1C(=O)C=C(OC)[C@@H]1C[C@H](C)CCl
inactive: Potency [11] | Potency [3] | Potency [4] | Potency [6] | Potency [13]

Oc1ccc(C2Oc3cc(O)c4c(c3[C@@H]2c2cc(O)cc(O)c2)[C@H]2C(c3ccc(O)cc3)c3c(O)cc5c(c3[C@H]2C4c2ccc(O)cc2)[C@H](c2cc(O)cc(O)c2)C(c2ccc(O)cc2)O5)cc1 (some centres not stated)
inactive: Potency [12]
active: Potency [11] 15.6 µM | Potency [1] 16.7 µM

CO[C@H]1/C=C/CCCCC(=O)O[C@@H](/C(C)=C/[C@H](C)C(=O)C[C@H](O)CC2CC(=O)NC(=O)C2)[C@@H](C)C1
inactive: Potency [3] | Potency [4] | Potency [5]
active: Potency [11] 49.3 µM | Potency [12] 14.8 µM

COc1cc([C@@H]2c3cc4c(cc3C[C@@]3(O[C@@H]5O[C@H](CO)[C@@H](O)[C@H](O)[C@H]5O)COC(=O)[C@H]23)OCO4)cc(OC)c1OC
active: Potency [11] 44 µM | Potency [12] 0.0469 µM
inactive: Potency [1] | Potency [5] | Potency [6] | Potency [13]

C=C1C[C@]23C=CC(=O)[C@@](C)(CCCC(C)C(=O)N[C@@H](CO)C(=O)O)[C@@H]2C[C@@H]1CC3 (some centres not stated)
inactive: Potency [2] | Potency [12] | Potency [4] | Potency [5] | Potency [6]

[C-]#[N+][C@@]12C(=O)[C@@H]3[C@@H](O[C@@]4(C(=O)N(C)c5cccc1c54)C3(C)C)C(=O)[C@@]2(C)C=C
inactive: Potency [2] | Potency [3] | Potency [4] | Potency [13]

CN1CC[C@]23c4ccccc4N[C@H]1[C@]21CCN(C)[C@H]3Nc2ccccc21
inactive: Potency [1] | Potency [2] | Potency [3] | Potency [4] | Potency [13]

CCCCCC(=O)N[C@@H](CC(C)C)C(=O)N[C@H](C=O)CCC(=O)O (Hexanoyl-Leu-Glu-aldehyde)
inactive: Potency [2] | Potency [12] | Potency [4] | Potency [5] | Potency [6]

COC(=O)[C@]1([C@H]2CCC(=O)O2)CC(=O)c2c(O)cc(C)cc2O1
inactive: Potency [1] | Potency [12] | Potency [3] | Potency [4] | Potency [5] | Potency [6] | Potency [13]

C[C@@]1(CCC(=O)Nc2c(O)ccc(C(=O)O)c2O)C(=O)C=C[C@]23C[C@H]4C[C@H](O[C@@]4(C)C2)C31 (some centres not stated)
inactive: Potency [2] | Potency [4] | Potency [5] | Potency [6] | Potency [13]

COC(=O)[C@@]12Oc3cccc(O)c3C(O)=C1C(=O)C[C@H](C)[C@H]2O
inactive: Potency [2] | Potency [12] | Potency [13]

C=C[C@]1(C)CC[C@@H]([C@H](C)C(=O)/C=C/C(C)(C)O)O1
inactive: Potency [2] | Potency [4] | Potency [5] | Potency [6]

CC(CCC[C@]1(C)C(=O)C=C[C@@]23C[C@]4(C)O[C@@H](C[C@@H]4[C@H]2O)C31)C(=O)O (some centres not stated)
inactive: Potency [12] | Potency [3] | Potency [13]

CC(C)=CCC[C@]1(C)[C@H]2CC(=O)[C@@]3(CO3)[C@@H]1C2
inactive: Potency [1] | Potency [2] | Potency [3] | Potency [5] | Potency [6] | Potency [13]
